Compounds with a hit are over-represented: about 4% of the library has one in this group of screens.
Mtb FBA inh = inhibits M. tuberculosis FBA enzyme. AID 588726. hit rate 2.3% among 360,000. P9WQA3. purified M. tuberculosis FBA, fluorescence read-out. inhibition, % at 1 µM;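 further: 0% = vehicle and 100% = reference inhibitor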
UGM FP inh = inhibitors of M. tuberculosis UDP-galactopyranose mutase | P9WIQ1 | inhibition, % at 10 µM | purified UGM, fluorescence polarization probe displacement | hit rate 0.06% among 320,000; in the data active means inhibition above about 10%, passing the limit was not always enough
Target sequence (P9WIQ1 whole entry, looked up): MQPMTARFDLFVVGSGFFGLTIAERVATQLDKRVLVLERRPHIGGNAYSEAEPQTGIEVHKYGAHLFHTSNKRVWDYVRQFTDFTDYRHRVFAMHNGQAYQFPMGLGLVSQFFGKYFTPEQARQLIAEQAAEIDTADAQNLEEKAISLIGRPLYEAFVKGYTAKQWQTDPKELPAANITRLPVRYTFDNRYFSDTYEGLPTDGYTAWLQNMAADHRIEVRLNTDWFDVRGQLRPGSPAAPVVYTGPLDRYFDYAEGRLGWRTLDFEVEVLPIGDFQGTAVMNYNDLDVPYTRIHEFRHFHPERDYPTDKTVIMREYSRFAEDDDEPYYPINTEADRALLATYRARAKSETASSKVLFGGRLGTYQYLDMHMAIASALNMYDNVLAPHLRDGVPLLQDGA
Mtb bLac sens = beta-lactam sensitization of Mtb H37Rv; M. tuberculosis H37Rv growth with meropenem, percent inhibition; inhibition, % at 25 µM; hit rate 0.27% among 330,000; call rule not given here;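 further: growth measured after seven days incubation then overnight dye step; 0% = bacteria only wells and 100% = bacteria with antibiotic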
GDH-TPI counter-1 = GDH-TPI coupled enzyme inhibition counter-screen | GDH-TPI coupled enzyme counterscreen, NADH absorbance | inhibition, % at 4.8 µM | hit rate 1.2% among 360,000; in the data active means inhibition above about 30%;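 further: 0% = DMSO wells and 100% = wells lacking the enzyme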
Rv3671c inh = Rv3671c (M. tuberculosis) protease inhibition. P9WHR9. inhibition, % at 5.96 µM. hit rate 0.048% among 320,000. AID 2606; in the data active means inhibition above about 38%;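 further: extracellular domain of Rv3671c used as enzyme; 0% = enzyme with DMSO and 100% = no enzyme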
RecA splice inh = Mtb RecA intein splicing inhibition; inhibition, % (test concentration not listed); cell-free RecA intein splicing, fluorescence; P9WHJ3; hit rate 0.75% among 290,000; in the data active means inhibition above about 30%;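 further: 0% = vehicle wells and 100% = reference inhibitor control wells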
Mtb FBA inh conf = confirmation of M. tuberculosis fructose-bisphosphate aldolase inhibitors. inhibition, % at 1 µM. purified M. tuberculosis FBA, fluorescence read-out. AID 651616. hit rate 78% among 5,600. shares compounds with Mtb FBA inh;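 further: 0% = vehicle wells and 100% = reference inhibitor wells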
GDH-TPI counter-2 = inhibits GDH-TPI coupling enzymes, flagging Mtb FBA hits | hit rate 81% among 5,600 | AID 652141 | GDH-TPI coupled enzyme counterscreen, fluorescence | inhibition, % at 1 µM | shares compounds with Mtb FBA inh; in the data active means inhibition above about 10%
An asterisk follows results filed as active; x = no result given; + = active, no number. Unless noted, no stated cut-off is given here; in the data, active means inhibition above about 27%; inactive means the rest.

SMILES	Mtb FBA inh	UGM FP inh	Mtb bLac sens	GDH-TPI counter-1	Rv3671c inh	RecA splice inh	Mtb FBA inh conf	GDH-TPI counter-2
Cc1ccc2c(c1)Oc1ccc([N+](=O)[O-])cc1C(=O)N2	0.5	-2.8	2.6	6.2	8.4	0.3	x	x
O=C(NCc1ccc(Cl)cc1)c1ccc2ccccc2n1	64.7*	0.3	1.6	-2.2	-6.3	-0.5	137.5*	117.5*
Cc1ccccc1S(=O)(=O)N1C[C@H]2CON(C)[C@H]2C[C@H]1c1cccc(Oc2ccccc2)c1	1.5	x	x	-14.2	x	x	x	x
CCOC(=O)c1cc(CC)sc1NC(=O)CN1C(=O)C(=O)N(CC(C)C)C1=O	-0.4	4.5	-4.7	-0.7	-10.1	0.1	x	x
CCCCNC(=O)C1(C)CCCCN1C(=O)c1ccc(OC)c(C(F)(F)F)c1 (configuration not stated)	-1.1	x	x	-1.8	x	x	x	x
COc1cc(NC(=O)c2ccc(-c3cn[nH]c3)c3ccoc23)cc(OC)c1OC	0.3	x	x	13.3	x	x	x	x
O=[N+]([O-])c1ccccc1S(=O)(=O)Nc1ccc(-c2ccc(N3CCOCC3)nn2)cc1	53.2*	x	-13.2	14.9	4.3	1.0	+	+
COc1cccc(NC(=O)COC(=O)C2CC2)c1	3.9	-1.7	37.0	3.8	-4.1	x	x	x
Cc1c(O)cnc2nn(-c3ccccc3)c(=N)n12	90.9*	x	x	x	x	x	81.2*	52.0*
CCCCS(=O)(=O)Nc1ccc(C)cn1	41.4*	1.6	-1.8	-1.1	-0.9	0.9	+	+
c1ccc(COc2cccc(-c3cc4nc(NCCCn5ccnc5)ccn4n3)c2)cc1	6.5	x	x	1.3	x	x	x	x
COc1ccc2nc(/C=N/NC(=O)[C@@H]3CCCN3C(=O)OC(C)(C)C)ccc2c1	99.1*	-2.1	-10.1	9.2	3.3	0.7	54.0*	45.9*
O=c1[nH]c(=O)n(Cc2ccc(F)cc2)c(O)c1C=NCCCn1ccnc1	4.8	-1.9	6.7	-5.7	1.4	-1.0	x	x
CCN1C(=O)[C@H]2[C@@H](c3ccc(-c4ccc(OC)cc4)c(OC)c3)N[C@@](C)(C(=O)OC)[C@H]2C1=O	35.2*	-3.1	-4.4	1.4	8.7	-0.9	39.3*	43.2*
O=c1[nH]cnc2nn(-c3ccccc3)nc12	98.7*	0.4	4.7	18.7	-3.2	-4.7	8.6	6.4
CCOC(=O)C1CCN(C(=O)c2cc3c(s2)-c2ccccc2OC3)CC1	85.4*	1.6	-5.2	25.7	-13.6	0.4	3.1	-3.2
CCCCn1nc2cc(C(=O)NCc3ccc(OC)cc3)ccc2c1OCC	39.9*	-1.6	54.8	7.8	-6.9	0.1	94.2*	85.4*
O=C1C=C(N2CCOCC2)c2cccc3cccc1c23	2.6	x	x	20.9	x	x	x	x
CCCCOc1ccc(C(=O)N2CCN(c3ccc(N4CCOCC4)nn3)CC2)cc1	30.2*	-0.2	-5.3	5.2	2.3	0.1	6.5	-6.2
COC(=O)c1sc(NC(=O)c2ccco2)c(C#N)c1C	2.1	-1.3	-1.2	0.5	3.9	1.7	x	x
Cc1cccn2c(=O)c3cc(C(N)=S)c(=N)n(CCCOC(C)C)c3nc12	62.6*	2.3	-4.3	15.9	-1.1	-480.7	5.7	0.2
Cc1cc(N2CCC(N(C)C3CCCC3)CC2)nc2cc(O)ccc12	27.7*	-1.0	0.7	14.7	8.2	-46.3	91.5*	73.5*
CCOC(=O)Cc1cc(=O)n2[nH]c(C)c(-c3ccc(OC)cc3)c2n1	14.2	1.2	36.4	5.8	-2.9	-23.4	x	x
O=S(=O)(Nc1ncccn1)c1ccc(F)cc1	-1.2	-3.5	-6.0	5.1	x	1.0	x	x

Bioassay records: PubChem, several laboratories
